Data: PubChem BioAssay (NCI)
This is part of a sample that, as a whole, favours compounds with a hit. Of some 83,000 tested, about 20% had one in any assay.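 Values shown are percent growth following 48 h exposure of cells in 96-well plates to a single concentration of compound; below 10 was considered active.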 Values without a mark were called inactive. Calls of active or inactive are those of the source.

How the values were obtained:
Test in all cases: NCI-60 one-dose screen, 48 h (100 = growth as untreated, 0 = no growth, -100 = all killed)
Settings in all cases: 10 µM unless noted
[1] = tested on: NCI-H23 lung
[2] = tested on: NCI-H226 lung
[3] = tested on: NCI-H322M lung
[4] = tested on: HOP-62 NSCLC
[5] = tested on: NCI-H460 lung
[6] = tested on: HOP-92 NSCLC
[7] = tested on: NCI-H522 lung
[8] = tested on: A549/ATCC NSCLC
[9] = tested on: 786-0 renal
[10] = tested on: COLO 205 colon

Compound | growth [1] | growth [2] | growth [3] | growth [4] | growth [5] | growth [6] | growth [7] | growth [8] | growth [9] | growth [10]
CCc1ccc(CNc2ccc(N3CCOCC3)c(C(=O)O)c2)cc1 | 95.2% | 109% | 102% | 90.2% | 130% | 105% | 83.3% | 99% | 98.9% | 101%
CC(C)(C)c1cc(C=O)cc(C(C)(C)C)c1O | 112% | 97.8% | 101% | 106% | 111% | 79.5% | 90.7% | 101% | 107% | 100%
CC(=O)[C@H]1CCC/C=C/[C@@H]2C[C@H](O)C[C@H]2[C@H](O)/C=C/C(=O)O1 | -5.21% (active) | -57.6% (active) | 29% | 25.4% | 6.67% (active) | 22.9% | -41.2% (active) | 20.5% | -48.3% (active) | -94.8% (active)
Cn1ccnc1C(=O)/C=C/c1ccc(CC(=O)Nc2ccc(F)cc2)cc1 | 27.8% | 82.5% | 42.8% | 18.4% | 3.59% (active) | 71% | 16.9% | 38.2% | 30.4% | 41.6%
COc1cc2oc(-c3cccc(C(=O)Nc4ccc(Br)cc4)c3)cc(=O)c2c(OC)c1OC | 77.7% | 10.7% | 62.4% | 58% | 36.2% | 50.9% | 60.9% | 52.3% | 67.4% | 54.4%
C=C1C(=O)O[C@H]2[C@H]1CC/C(COC(=O)NCc1c[nH]c3ccc(Cl)cc13)=C\CC[C@@]1(C)O[C@@H]21 | 34.8% | 6.61% (active) | 76.2% | 60.5% | 18% | -35.7% (active) | -90.4% (active) | 55.8% | -61.8% (active) | -59.3% (active)
COc1ccc(/C=C2\COc3ccc(-c4ccccc4)cc3C2=O)c(OC)c1 | 77.9% | 86.6% | 90.2% | 120% | 83.4% | 109% | 39.7% | 90.9% | 83.2% | 124%
COc1cc2c(c(OC)c1OC)-c1ccc(NNC(=S)N(Cc3cccc(C[N+](Cc4cccc(CNC56CC7CC(CC(C7)C5)C6)c4)(Cc4cccc(CNC56CC7CC(CC(C7)C5)C6)c4)Cc4cccc(CN(C(=S)NNc5ccc6c(cc5=O)[C@@H](NC(C)=O)CCc5cc(OC)c(OC)c(OC)c5-6)C56CC7CC(CC(C7)C5)C6)c4)c3)C34CC5CC(CC(C5)C3)C4)c(=O)cc1[C@@H](NC(C)=O)CC2 (stereo not given in full) | 20.7% | -8.38% (active) | 49.6% | 48.6% | 2.48% (active) | -5.87% (active) | -22.8% (active) | 20.9% | 11% | -56.9% (active)
CCCCCCNC(=O)Oc1ccc(/C(=C(\C)c2ccccc2)c2ccc(OCCCN(C)C)cc2)cc1 | 82.8% | 104% | 75.2% | 98.3% | 39.1% | 83.7% | 88.9% | 72.7% | 71% | 58.1%
COc1ccc(/C=C2\Oc3cc(OCCCCCN4CCCCC4)ccc3C2=O)cc1OC | 78.6% | 83.1% | 97.9% | 97.4% | 59.2% | 54.4% | 89.9% | 88.7% | 84.4% | 98.5%
O=Cc1ccc(-c2cn3ccnc3c(-c3ccc4ncn(Cc5ccccc5)c4c3)n2)cc1 | 45.5% | 99.5% | 88.8% | 76.2% | 62.2% | 57% | 74.7% | 103% | 53.3% | 126%
C=C1C(=O)O[C@H]2[C@H]1CC/C(COC(=O)NCCc1c[nH]c3ccc(OC)cc13)=C\CC[C@@]1(C)O[C@@H]21 | 73.9% | 51% | 87.2% | 83.4% | 69.4% | -8.74% (active) | -74.2% (active) | 64.2% | -35.4% (active) | -47.2% (active)
NC(=NCCCOc1ccc(F)cc1)Nc1ccc(Cl)cc1 | 46% | 65.7% | 60.1% | 46.6% | 84.2% | 60.7% | 76.5% | 53% | 71.4% | -69.6% (active)
COc1cc2c(-c3cc4c(cc3CNCCc3ccc5c(c3)OCO5)OCO4)cccc2c(OC)c1O | 80.5% | 92.2% | 84.6% | 70.9% | 91.2% | 66.4% | 79.1% | 92.3% | 90.1% | 117%
CCCCCOc1ccc(/C=N/Nc2cc(C)nc3ccc(Cl)cc23)cc1 | 62.5% | 88% | 44.3% | 29.7% | -63.1% (active) | 56.7% | -30.6% (active) | -8.41% (active) | -85.2% (active) | -55.9% (active)
O=C1NN(C(=O)c2ccccc2)C(c2ccc(Cl)c(Cl)c2)=C/C1=C\c1ccc([N+](=O)[O-])cc1 | 85.3% | 88.7% | 98% | 101% | 83% | 3.02% (active) | 63.8% | 96.2% | 102% | 27.9%
CCc1c(Cl)nc(N)nc1Nc1ccc(C)c(C)c1 | 96.9% | 83.5% | 110% | 92.7% | 80.7% | 112% | 81.9% | 99.3% | 101% | 106%
CNCCOc1nc2c3cnccc3cc(-c3cc(OC)c(OC)c(OC)c3)c2c2ccncc12 | -49.1% (active) | -42.5% (active) | -4.74% (active) | -39% (active) | -46.8% (active) | -20.8% (active) | -62.7% (active) | -8.59% (active) | -96.7% (active) | -61.2% (active)
Cc1cnc(C(=O)Nc2nc3ccc(S(=O)(=O)Nc4ccc(C(C)(C)C)cc4)cc3[nH]2)cn1 | 37.4% | 31.3% | 41.6% | 42.5% | 1.67% (active) | 37.4% | 24.4% | 21.6% | 22.7% | 6.64% (active)
O=C(/C(=C\c1ccc([N+](=O)[O-])cc1)S(=O)Cc1ccc(F)cc1)c1ccc(F)cc1 (stereo not given) | 46.7% | 77.9% | 79.9% | 38.1% | 30.9% | 65.2% | -22.1% (active) | 79.9% | -43.9% (active) | 8.65% (active)
C=C(C)[C@@H]1CC[C@]2(CN)CC[C@]3(C)[C@H](CC[C@@H]4[C@@]5(C)CCCNC(C)(C)[C@@H]5CC[C@]43C)[C@@H]12 | 10.5% | 53.9% | -42.7% (active) | 21.2% | -78.3% (active) | -29.4% (active) | -31% (active) | -68.4% (active) | -97.2% (active) | -71.2% (active)
Cc1ccc(-c2csc(NC(=O)CSc3nc(-c4ccccc4)cc(=O)[nH]3)n2)cc1 | 92.2% | 103% | 93.4% | 100% | 101% | 82.5% | 80.3% | 91.7% | 104% | 109%
CCN(c1ccccc1)S(=O)(=O)c1cc([N+](=O)[O-])ccc1Cl | 80.2% | 36.4% | 73.3% | 105% | 106% | 49.9% | 23.7% | 102% | 97.4% | 129%
